Screens deposited in PubChem by National Center for Advancing Translational Sciences (NCATS).
Most compounds without a hit are left out; they make up all but 3.8% or so of the library.
ELG1 repair inh: qHTS screen for small molecules that inhibit ELG1-dependent DNA repair in human embryonic kidney (HEK293T) cells expressing luciferase-tagged ELG1. HEK293T ELG1-luciferase reporter, luminescence, 16 h; DNA damage induced by 5-fluorouridine. Potency, µM (highest dose often 46.1 µM), for the others: top-dose activity change, negative = inhibition, actives largely listed as inhibitors. 330,000 tested, 2.3% active. AID 504467, 2011; further: on the % scale 0 is the no-effect control and ±100 the full control effect; nearly all actives have a fitted effect of over 55% in size
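HEK293T cells expressing luciferase-tagged ELG1 (2,000/well) received 5-Fluorouridine plus compound or DMSO for 16 hr at 37 °C. Luciferase was read by ONE-Glo luminescence after 30 min at room temperature.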
Nrf2 block: Nrf2 qHTS screen for inhibitors; A549 ARE-Fluc reporter, luciferase luminescence, 18-24 h; Potency, µM (top dose mostly 46 µM), inactives show at the highest dose activity change, negative = inhibition, most hits filed as inhibitors; 360,000 tested, 2.1% active; further: on the % scale 0 is the no-effect control and ±100 the full control effect; nearly all actives have a fitted effect of over 60% in size
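Concentration-response testing used A549 ARE_Fluc cells at 5000 cells/well. Following an 18-24 h compound incubation, viability was read by fluorescence (Ex 405/Em 525) and luciferase output by luminescence.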
A549 viability: Nrf2 qHTS screen for inhibitors: counterscreen for cytotoxicity. A549 ARE-Fluc cells, CellTiter-Fluor viability, 18-24 h. Potency, µM (doses to about 46 µM), without a hit: top-dose activity change, negative = cytotoxicity, most hits filed as inhibitors. 390,000 tested, 0.16% active. AID 504648, 2011; further: on the % scale 0 is the no-effect control and ±100 the full control effect
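A549 ARE-Fluc cells in 5% FBS OPTI-MEM, 5000 cells/well, rested 2 h then exposed to compounds in concentration-response for 18-24 h at 37 °C. Viability by CellTiter-Fluor fluorescence (Ex 405/Em 525) after 30 min; luciferase luminescence (BugLite, 15 min, RT) read afterwards.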
Nrf2 activator: qHTS of Nrf2 Activators; AREc32 ARE-luciferase reporter (MCF7-derived line), luminescence, 24 h; Potency, µM (series often up to 46.1 µM), for inactives: top-dose activation, most hits filed as activators; 410,000 tested, 0.31% active; further: % of control where 0% means no effect; nearly all actives have a fitted effect of over 65% in size
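Reporter line AREc32 (ARE-Fluc), seeded overnight in OPTI-MEM with 5% FBS; compound pin-transferred, 24 hr at 37 deg C, 5% CO2; luminescent read-out.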
IDH1 R132H inh: qHTS for Inhibitors of mutant isocitrate dehydrogenase 1 (IDH1): qHTS. Isocitrate dehydrogenase [NADP] cytoplasmic (Homo sapiens), O75874. IDH1-R132H enzyme, NADPH consumption, diaphorase/resazurin fluorescence. Potency, µM (titrated, usually from 76.6 µM), for inactives: at the top dose activity change, negative = inhibition, most hits filed as inhibitors. 390,000 tested, 0.093% active. AID 602179, 2012; further: on the % scale 0 is the no-effect control and ±100 the full control effect; nearly all actives have a fitted effect of over 65% in size
Target sequence (O75874 whole entry R132H, stated change not applied): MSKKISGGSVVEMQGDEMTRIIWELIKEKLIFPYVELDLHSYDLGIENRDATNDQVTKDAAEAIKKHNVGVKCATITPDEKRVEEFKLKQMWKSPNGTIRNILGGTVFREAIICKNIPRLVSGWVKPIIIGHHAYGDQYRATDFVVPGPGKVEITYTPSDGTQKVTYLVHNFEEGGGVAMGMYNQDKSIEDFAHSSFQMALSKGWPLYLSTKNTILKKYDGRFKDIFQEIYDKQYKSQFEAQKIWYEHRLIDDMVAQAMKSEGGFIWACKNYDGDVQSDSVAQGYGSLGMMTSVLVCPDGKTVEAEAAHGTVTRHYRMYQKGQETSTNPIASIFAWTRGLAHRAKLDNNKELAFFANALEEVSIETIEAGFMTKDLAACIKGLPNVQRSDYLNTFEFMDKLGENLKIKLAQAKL
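IDH1-R132H (0.5 ug/mL dispensed) in pH 7.5 Tris buffer was preincubated 30 min with compound, then given a substrate mix of 0.016 mM NADPH and 2 mM alpha-KG for 80 min at room temperature; remaining NADPH was read by diaphorase/resazurin fluorescence.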
Starred values were filed as active, the others as inactive; ? = inconclusive; . = no result given; ! = not active in a repeat. The call rests on the fitted dose curve; in most records, active means well fitted curve in the direction sought with a large enough effect; inconclusive means small, poorly fitted or top-dose-only effect, or another doubt; inactive means no such curve, though single readings can be large; an effect the other way counts as inactive or inconclusive. Potency means the concentration at half of the fitted maximal effect.

SMILES | ELG1 repair inh | Nrf2 block | A549 viability | Nrf2 activator | IDH1 R132H inh
CCCn1c2c(c(=N)c3c1CCC3)CCC2 | 18.3µM* | 7.31µM* | -17.2% | -1.3% | 1.7%
O=C(O)c1ccc2c(ccc3nn(-c4ccc(/C=C/c5ccc(-n6nc7ccc8cc(C(=O)O)ccc8c7n6)cc5[S+](=O)([O-])[O-])c([S+](=O)([O-])[O-])c4)nc32)c1 | . | 0.0% | ? | . | .
O=C(Nc1cccnc1)c1cccc(S(=O)(=O)N2CCc3ccccc32)c1 | ? | ? | -2.8% | 3.1% | 4.3%
O=C1CNC(=S)N1Cc1ccc(F)cc1 | 8.7% | 8.3% | 1.3% | 0.6% | -6.8%
CCCOc1ccc(CNC(=O)CCCn2ncn3c(cc4sc(CC)cc43)c2=O)cc1 | . | 23.1µM* | ? | -2.4% | -14.6%
Cc1cccc(C)c1NC(=O)CN(C)CC(=O)Nc1sc2c(c1C(N)=O)CCC2 | 7.3µM* | 1.6% | -11.1% | -0.4% | 1.0%
CCCOc1ccc(C(=O)Nc2ccc(NC(=O)c3cccs3)cc2)cc1 | 0.6% | 5.7% | 0.4% | 2.2% | 4.5%
Cc1ccc(C(=O)N/C(=C/c2ccccc2)C(=O)NCc2ccncc2)cc1 | ? | 11.2% | 7.7% | -0.6% | -5.1%
O=c1cc(-c2ccccc2)oc2ccc(Cl)cc12 | . | 12.8% | -1.4% | ? | -0.6%
CCCCCNC(=O)c1ccc2c(c1)nc(C)n2-c1cccc(C)c1 | . | . | 4.6% | 3.9% | 20.7%
Cc1noc(NS(=O)(=O)c2ccc(NC(=O)NC(C)(C(F)(F)F)C(F)(F)F)cc2)c1C | 8.2% | -18.0% | 1.5% | -0.4% | -1.8%
CCC(=O)Nc1ccc2ccccc2c1 | ? | 9.9% | -0.7% | -0.2% | 1.2%
CCOC(=O)C1CCN(C(=O)Cn2nc(CC)n3c(cc4occc43)c2=O)CC1 | . | 29.6% | 2.9% | -1.0% | -6.3%
COc1cccc(-c2coc3c(C)c4oc(=O)c(CC(=O)O)c(C)c4cc23)c1 | 11.3% | -26.2% | -3.4% | -0.2% | -3.6%
N#Cc1ccccc1Cn1cc(/C=N/Nc2ccc([N+](=O)[O-])cn2)c2ccccc21 | 6.51µM* | ? | ? | -0.7% | 3.4%
CC1(C)CC(=O)C2=C(C1)NC(Nc1nc3ccccc3o1)=NC2c1cccc(O)c1 (stereo not drawn) | . | 20.6µM* | ? | . | .
O=C(CCl)N1N=C(c2ccco2)CC1c1ccco1 (stereo not drawn) | ? | 16.6% | 1.1% | 15.8µM* | -4.3%
CC(C)Cn1cc(C(=O)N2CCN(c3cccc(Cl)c3)CC2)c2c3ccccc3n(C)c2c1=O | . | 20.6µM* | ? | 3.9% | 19.6%
CCc1ccccc1NC(=O)Nc1cc(C(=O)NCc2cccc(F)c2)ccc1N1CCCC1 | . | . | -26.3% | -0.7% | -8.2%
Cc1cc(C)n(C(=O)/C(C#N)=N/Nc2cc(Cl)cc(Cl)c2)n1 | 16.4µM* | ? | ? | -0.1% | -5.3%
COc1ccc(CCNC(=O)COC(=O)c2cc(S(=O)(=O)N3CCOCC3)ccc2C)cc1OC | ? | -12.9% | -4.7% | 2.2% | 6.7%
O=[N+]([O-])c1ccc(NN=Cc2ccccc2O)nc1 | . | ? | ? | 0.5% | 6.0%
CSc1ccc(CCNC(=O)CCc2c(C)nc3c4cccnc4nn3c2C)cc1 | . | -16.7% | -3.4% | -0.2% | -2.7%
COC(=O)c1c(NC(=O)c2ccc(C(C)(C)C)cc2)sc2c1CCC(C)C2 (stereo not drawn) | . | 25.0% | -7.3% | -0.3% | 10.8%
COc1ccc(OC)c(C2=NS(=O)(=O)N(C)C(C(=O)Nc3ccc(F)cc3F)=C2)c1 | -20.9% | 14.6µM*! | ? | 0.4% | 1.7%
SMILES | ELG1 repair inh | Nrf2 block | A549 viability | Nrf2 activator | IDH1 R132H inh
COc1cc(OC)c(-c2c3cc(O)c(=O)cc-3oc3cc(O)c(O)cc23)cc1OC | ? | ? | 16.4µM* | -2.0% | 11.7µM*
CN1CC=C2C(C#N)=C(N)C(C#N)(C#N)C(CCc3ccccc3)C2C1 (stereo not drawn) | 3.2% | -4.8% | 1.0% | 3.9% | 41.4µM*
CCc1nc2ccccc2c(C(=O)OCC(=O)Nc2ccc(S(=O)(=O)N3CCOCC3)cc2)c1C | 18.4µM* | ? | -16.5% | 0.0% | 7.7%
O=C(Nc1ccccc1)c1cccc(S(=O)(=O)NCc2ccco2)c1 | -15.2% | 16.4µM* | ? | 15.2% | 2.8%
CCN(CC(=O)Nc1ccc(C(=O)Nc2ccc(OC)cc2)cc1)Cc1nc2ccccc2c(=O)[nH]1 | 6.51µM* | ? | -9.2% | 3.9% | 1.7%
CCCc1cc(C(=O)N2CCCC(C(=O)c3cc(C)c(OC)c(C)c3)C2)n(C)n1 (stereo not drawn) | 8.2µM* | ? | 6.0% | 0.0% | -3.3%
COc1ccc(CCNc2oc(COc3ccccc3Cl)nc2C#N)cc1OC | 23.1µM* | ? | -6.3% | 5.7% | -3.4%
COc1ccc([C@H]2CC(=O)C=C(c3cccc(Br)c3)C2)cc1 | 2.4% | -5.2% | 14.6% | 4.1% | -0.7%
CCOC(=O)c1c(C)[nH]c(C)c1S(=O)(=O)N(C)CC(=O)N1CCN(c2cccc(Cl)c2)CC1 | . | . | 14.4% | -0.6% | 23.2%
Cc1ccc(-n2ncc(C(=O)NCc3cccs3)c2C2CCN(C(=O)OC(C)(C)C)CC2)cc1C | . | 20.6µM* | -20.3% | -1.5% | 9.5%
CCN(c1ccccc1)c1ccc2cc(S(=O)(=O)N3CCCC3)ccc2n1 | . | ? | 17.9% | -0.6% | -5.9%
COCCCNc1nc(NCc2ccccc2OC)c2cnn(C)c2n1 | . | . | 9.0% | 4.1% | .
O=C(Cn1c(=O)n(-c2ccccc2)c(=O)c2c3c(sc21)CCCC3)Nc1ccc(F)cc1F | . | -8.8% | -3.8% | 0.3% | -11.4%
COc1cc(NC(=O)Cn2nc(-c3ccc(F)cc3)ccc2=O)ccc1-n1cnnn1 | 2.9% | 25.9µM* | ? | 2.3% | -1.2%
Fc1ccc(C2=CC(c3ccco3)n3nnnc3N2)cc1 (stereo not drawn) | 8.5% | ? | -10.8% | 12.6µM* | 13.6%
COc1ccc(NC(=S)N(C(C)C)C2CCN(C(C)C)CC2)cc1Cl | 6.2% | . | . | . | .
COc1cc2c(=O)c(C(=O)c3ccc(C)c(C)c3)cn(Cc3ccccc3)c2cc1OC | . | 20.0% | -10.2% | 0.3% | -3.4%
CN=c1scc(-c2ccc(OC)cc2)n1/N=C(\C)c1cccnc1 | 18.3µM* | ? | -13.3% | 4.1% | -6.6%
O=C(NNC(=S)Nc1cccc(Cl)c1)c1ccccc1OC(F)F | ? | 20.6µM* | -6.3% | -0.6% | 1.7%
S=C(NCC1(c2ccccc2)CCCC1)Nc1ccccc1 | ? | 16.4µM* | -7.2% | -0.3% | -1.3%
